The text below walks through data of PubChem BioAssay (NCI).

The panel holds about 83,000 compounds, 20% with a hit somewhere; the sample as a whole holds those more often.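 48-hour exposure, single concentration, 96-well plates; percent growth endpoint where 0 means no net growth. Active: below 10.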 A number with no mark means an inactive call. Calls of active or inactive are those of the source.

For the experiment, the system named is SR leukemia. As to the kind of experiment: NCI-60 one-dose screen, 48 h (100 = growth as untreated, 0 = no growth, -100 = all killed). Conditions: 10 µM unless noted.
In the case of `CC(C)CCN(CCCNc1c2c(nc3ccccc13)CCCC2)CCC(C)C`, the growth was 5.77% (active).
For `COc1cc(/C=C/C(=O)c2ccccc2O)ccc1OCCCOc1cc2c(cc1OC)C(=O)N1CCC[C@H]1C=N2` the value was -13.8% (active); for `O=C1NC(Cc2c[nH]c3ccccc23)C(=O)N1Cc1ccc(Cl)cc1` (centres undefined), 90.1%.
For `COc1ccc(C2CC(c3cccs3)=NN2c2ccc(S(=O)(=O)NC(=O)NCc3cccc(OC)c3)cc2)cc1` (centres undefined) the value was 75.8%; for `CCOC(=O)C1=C(CSC(=S)N(C2CCCCC2)C2CCCCC2)N(C)C(=O)NC1c1ccccc1` (centres undefined), 29.9%; for `COc1cccc2nc(Nc3ccc(NC(=O)c4ccc5ncccc5c4)cc3)ccc12`, 65.7%.
For `Cc1cc(NC(=O)COC(=O)c2sc3cc(F)ccc3c2Cl)no1` the value was 108%.
Regarding `CC/C=C\C[C@H](O)C/C=C1/C(=O)C(Cl)=C[C@@H]1C/C=C\CCCC(=O)O`, the growth is 10.9%.
For `O=Nc1c(-c2c(O)[nH]c3ccc([N+](=O)[O-])cc23)[nH]c2ccc(O)cc12` the value was 0.378% (active); for `O=C(Nc1ccc(F)cc1)c1cc([N+](=O)[O-])ccc1O`, 83.7%; for `Cc1ccc(S(=O)(=O)OCC(=O)Nc2ccc(C(=O)O)c(O)c2)cc1`, 45.7%.
Turning to `Cc1cc(C)c(NC(=O)c2sc3nc4c(cc3c2N)CN(Cc2ccccc2)CC4)c(C)c1`, the growth was 10.1%.
With `COc1ccc(-c2nnc(COc3ccc(NS(=O)(=O)c4ccc(OC)cc4)cc3F)o2)cc1` the figure was 50.6%; with `Cc1ccc2nc(-c3c(CCCO)noc3N)[nH]c(=O)c2c1`, 71.8%.
